Source: the supplement of paper PMC13094657
± gives the standard deviation of the averaged measurements.

Assays:
[1] = system: MDA-MB-231; assay: cell viability relative to vehicle unstimulated control (fraction); higher = more viable cells; conditions: pre-treatment time: 18 h then 24 h IFNg/TNF
[2] = system: MDA-MB-231; assay: kynurenine production, fold change vs DMSO IFNg/TNF control; higher = more kynurenine produced (less inhibition); conditions: pre-treatment time: 18 h then 24 h IFNg/TNF
Procedure, shortened: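 After trichloroacetic acid and p-dimethylaminobenzaldehyde treatment, supernatants were read at 492 nm, with 0–100 μM standards. These came from MDA-MB-231 cells (7 × 10^4/well, 96-well plates) pre-treated 18 h with natural products in 0.1% DMSO and then exposed 24 h to IFNγ (1 U/ml) and TNF (6.25 ng/ml) at 37°C. Values for kynurenine production are fold changes over same-plate cytokine-stimulated vehicle wells, averaged over duplicate plates in the first screening round.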
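Throughout, for cell viability relative to vehicle unstimulated control: viability of the cells left after supernatant collection, read with Deep Blue dye added for 4 h, as absorbance at 570 nm minus 600 nm.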

SMILES	cell viability [1]	kynurenine production [2]
CC1(C)CC[C@]2(C(=O)O)CCC3=C([C@@H](CCl)C[C@@H]4[C@@]5(C)C[C@H](O)[C@H](O)[C@@](C)(C(=O)O)[C@@H]5CC[C@@]34C)[C@@H]2C1 [Tenuigenin] (compound dose: 10 uM)	0.983 ± 0.068	0.952 ± 0.2
CC(CCC(OC1OC(COC2OC(CO)C(O)C(O)C2O)C(O)C(O)C1OC1OC(CO)C(O)C(O)C1O)C(C)(C)O)C1CCC2(C)C3CC=C4C(CCC(OC5OC(COC6OC(CO)C(O)C(O)C6O)C(O)C(O)C5O)C4(C)C)C3(C)C(=O)CC12C (stereo not given) [11-oxo-mogroside V] (compound dose: 10 uM)	1.1 ± 0.12	1.33 ± 0.053
CC1=CCC2CC1C2(C)C (stereo not drawn) [(-)-α-Pinene] (compound dose: 10 uM)	1.01 ± 0.035	1.21 ± 0.14
C=C1C[C@@]23CC[C@H]4[C@@](C)(CCC[C@@]4(C)C(=O)O[C@@H]4O[C@H](CO)[C@@H](O)[C@H](O)[C@H]4O)[C@@H]2CC[C@]1(O[C@@H]1O[C@H](CO)[C@@H](O)[C@H](O)[C@H]1O)C3 [Rubusoside] (compound dose: 10 uM)	1.07 ± 0.02	0.88 ± 0.065
CC1=CCC2CC1C2(C)C (stereo not drawn) [(+)-α-pinene] (compound dose: 10 uM)	0.9918 ± 0.0024	0.97 ± 0.036
CC1OC(OC2C(CO)OC(OCC3OC(OC(=O)C45CCC(C)(C)CC4C4=CCC6C7(C)CCC(OC8OCC(O)C(O)C8O)C(C)(CO)C7CCC6(C)C4(C)CC5)C(O)C(O)C3O)C(O)C2O)C(O)C(O)C1O (stereo not given) [Hederacoside D] (compound dose: 10 uM)	0.923 ± 0.067	0.851 ± 0.16
COC(=O)[C@]12OC[C@]34[C@H]([C@@H](O)[C@@H]1O)[C@@]1(C)CC(=O)C(O)=C(C)[C@@H]1C[C@H]3OC(=O)[C@H](OC(=O)C=C(C)C)[C@@H]24 [Brusatol] (compound dose: 10 uM)	0.432 ± 0.034	0.1176 ± 0.00049
C=C(C)[C@@H]1CC[C@]2(C(=O)O)CC[C@]3(C)[C@H](CC[C@@H]4[C@@]5(C)CCC(=O)C(C)(C)[C@@H]5CC[C@]43C)[C@@H]12 [Betulonic acid] (compound dose: 10 uM)	0.836 ± 0.033	0.785 ± 0.074
C[C@H](CC[C@@H](OC[C@@H]1O[C@H](OC[C@H]2O[C@@H](O)[C@H](O)[C@@H](O)[C@@H]2O)[C@@H](O)[C@H](O)[C@H]1O)C(C)(C)O)[C@H]1CC[C@@]2(C)[C@@H]3CC=C4[C@@H](CC[C@H](O)C4(C)C)[C@]3(C)[C@H](O)C[C@]12C [Mogroside IIA1] (compound dose: 10 uM)	1.22 ± 0.15	1.07 ± 0.13
CC(=O)O[C@H]1/C(CO)=C\C[C@H]2[C@@H](/C=C(/C)C(=O)[C@@]3(OC(C)=O)C[C@H](C)[C@H](OC(=O)c4ccccc4)[C@H]13)C2(C)C [Euphorbia factor L24] (compound dose: 10 uM)	1.09 ± 0.022	0.911 ± 0.078
CC(=O)OC(CC(C)C1=C2C[C@H](O)C3[C@@]4(C)CCC(=O)C(C)(C)C4CC[C@]3(C)[C@@]2(C)CC1)C1OC1(C)C (stereo not given in full) [Alisol B 23-acetate] (compound dose: 10 uM)	1.05 ± 0.034	1.27 ± 0.24
CC(=O)O[C@H]1C(=O)[C@@]2(C)[C@H]([C@H](OC(=O)c3ccccc3)[C@]3(O)C[C@H](OC(=O)[C@H](O)[C@@H](NC(=O)c4ccccc4)c4ccccc4)C(C)=C1C3(C)C)[C@]1(OC(C)=O)CO[C@@H]1C[C@@H]2O [Paclitaxel] (compound dose: 10 uM)	0.827 ± 0.035	0.317 ± 0.017
CC(C)=CCC/C(C)=C/CC/C(C)=C/CC/C=C(\C)CC/C=C(\C)CCC=C(C)C [Squalene] (compound dose: 10 uM)	0.914 ± 0.13	0.887 ± 0.027
CC(C)=CCC[C@](C)(O)[C@H]1CC[C@]2(C)[C@@H]1[C@H](O)C[C@@H]1[C@@]3(C)CC[C@H](O)C(C)(C)[C@@H]3[C@@H](O[C@@H]3O[C@H](CO)[C@@H](O)[C@H](O)[C@H]3O[C@@H]3O[C@H](CO)[C@@H](O)[C@H](O)[C@H]3O)C[C@]12C [Ginsenoside Rf] (compound dose: 10 uM)	0.9642 ± 0.0068	0.749 ± 0.17
C[C@H]1[C@H](C)CC[C@]2(C(=O)O)CC[C@]3(C)C(=CC[C@@H]4[C@@]5(C)CCC(=O)C(C)(C)[C@@H]5CC[C@]43C)[C@H]12 [Ursonic acid] (compound dose: 10 uM)	0.9233 ± 0.0046	0.733 ± 0.12
